According to ChEMBL document CHEMBL3988442, “University of Dundee, Small-Polar-MMV Screening Library” (2021):

Target: AMP-activated protein kinase, AMPK (Homo sapiens) (UniProt P54646+O43741+P54619+Q9UGJ0+Q9Y478+Q13131+Q9UGI9)
Test: AMP-dependent Kinase enzyme assay. An in vitro enzyme assay that detects ADP turnover that is directly proportional to AMPK activity. This uses naive AMPK that is activated during the assay with MK-8722
Format: functional
Set-up: scale not given: direction of the effect not stated beside the values
Settings: 30 µM

| Compound | Percent Effect [%] |
| --- | --- |
| Fc1ccc(COCC2CCN(Cc3ccccn3)CC2)cc1 | 1.48 |
| Cc1cc(C(=O)NC(C)Cc2ccccc2Cl)n(C)n1 (centres undefined) | 7.6 |
| Cc1ccccc1[C@@H]1CN(Cc2ccc(C(F)(F)F)nc2)C[C@H]1C(=O)O | -5.65 |
| CN(CCc1ccccc1)Cc1c(C2CCNCC2)[nH]c2ncccc12 | 7.86 |
| O=C(Cn1cc(Cl)cn1)N1CCNC1=O | -8.6 |
| Cc1cnc(N2CCN(C(C)C(N)=O)CC2)nc1 (centres undefined) | -0.289 |
| Cc1ncsc1C(=O)N1CCCC1c1c(C)nn(C)c1C (centres undefined) | 1.43 |
| O=C(CC1COCCN1)N1CCC(N2CCc3ccccc3C2)CC1 (centres undefined) | -4.72 |
| Cc1noc(CCNC(=O)C2CSCN2C(=O)C2CCCC2)n1 (centres undefined) | 3.34 |
| Cc1ccc(CN(C)C(=O)CNC(C)(C)c2noc(C(C)(C)C)n2)o1 | -1.82 |
| CN(Cc1ccccc1F)Cc1cc2c(cc1Br)OCCO2 | -3.17 |
| CC(C)c1nnc(C2CCN(CC(=O)Nc3cccnc3)CC2)o1 | -5.27 |
| CN1CCC(Nc2cc(Cl)ccc2OCC(F)(F)F)C1=O (centres undefined) | -5.49 |
| CCCN(CCO)S(=O)(=O)c1ccc2[nH]c(=O)[nH]c2c1 | -3.64 |
| Cc1ccc(N2CCCC(Nc3nn4cc(C)nc4s3)C2)nn1 (centres undefined) | 8.12 |
| C=C(C)COc1cccc(CNCCc2nc(N)cc(O)n2)c1 | 3.76 |
| Cn1cc(S(=O)(=O)Nc2ccc3[nH]c(C4CCC4)nc3c2)cn1 | -6.7 |
| COCCC(=O)N(CCC#N)c1ccc(C)c(C)c1 | -6.74 |
| Cc1nc(C(NC(=O)CN(C)C(C)C)c2ccccc2F)no1 (centres undefined) | -4.35 |
| Cc1ccc(F)c2c1CCCN2CC(=O)NC1CCS(=O)(=O)C1 (centres undefined) | 3.51 |

| Compound | Percent Effect [%] |
| --- | --- |
| COCCCNC(=O)Nc1c(C)cccc1C(C)C | 7.47 |
| CC(C)C1CCCN1C(=O)Nc1ccc(=O)n(C)c1 (centres undefined) | 56.6 |
| O=C(CCn1ccnn1)N1CCCC(n2cncn2)C1 (centres undefined) | 14.6 |
| C[C@@H]1CN(c2ccc(Cl)cn2)C[C@]1(C)O | -1.99 |
| CC1CCN(c2ccc(C(=O)N3CCCC3c3nncn3C)cn2)CC1 (centres undefined) | -4.84 |
| Cc1cc(C)n(CC2CCN(CC(O)Cn3cccn3)CC2)n1 (centres undefined) | -0.567 |
| CC(C)C(C)NC(=O)Nc1cccc(OCC#N)c1 (centres undefined) | -3.11 |
| Cc1ccc(C(=O)NC2CCN(S(C)(=O)=O)CC2)c(=O)[nH]1 | 1.76 |
| Cc1nsc(C(=O)NCCc2ccc(Cl)cc2)n1 | -0.0138 |
| COCCOc1ccc(F)cc1NCc1nc2ccccc2n1C | 8.68 |
| COc1ccc2c(c1)CCCN(C(=O)NCC1CCCO1)C2 (centres undefined) | 5.17 |
| CNc1nc(C(=O)N2CCn3nc(C(=O)OC)cc3C2)cs1 | -0.197 |
| NC(=O)C(NC1CCN(CC2CCCCC2)CC1)c1ccc(F)cc1 (centres undefined) | -4.02 |
| Cc1nc(CC(C)C)cc(C(=O)N2C[C@@H](CN(C)C)[C@@H](CO)C2)n1 | -4.49 |
| Cc1ccc(C(=O)NCCC2CCN(C)CC2)cc1N(C)S(C)(=O)=O | -4.15 |
| O=S(=O)(NCCCn1cccn1)c1ccc2c(c1)CCC2 | 12.2 |
| COCCN1C(=O)[C@H]2CC[C@@H]1CN(S(=O)(=O)c1ccc(C#N)cc1)C2 | 10.8 |
| CC(=O)Nn1ccc2c(nnc3c(-c4ccccc4)cnn32)c1=O | 12.7 |
| CN(CCc1ccccc1)Cc1c(C2CCOCC2)[nH]c2ncccc12 | 11.1 |
